Results published in the supplement of paper PMC9948646.
Unmarked numbers belong to inactive results.

System: gramicidin D channels in DC22:1PC lipid vesicles (bilayer-modifying potency)
Experiment: initial Tl+ fluorescence quench rate relative to no-drug control (NormRate, gramicidin monomer-dimer shift) (ratio (fold of control)); higher = stronger bilayer-modifying effect (equilibrium shifted toward conducting dimers), active = 1.5 or more
Conditions: 10 µM; lipid concentration 50 µM; temperature: 25 °C
Experimental: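 Stopped-flow fluorescence quench assay: ANTS-loaded DC22:1PC large unilamellar vesicles doped with gramicidin D (1:2000), 50 µM lipid, equilibrated 10 min with 10 µM drug (0.1% DMSO), mixed with Tl+ quench buffer at 25°C. Initial quench rate (Tl+ influx) was fitted with a modified stretched exponential and normalised to the no-drug control rate (NormRate); duplicates from two independent LUV preparations (triplicates for 7 drugs).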

Structure (SMILES) | initial Tl+ fluorescence quench rate
c1ccc(-c2cc(N3CCCCC3)c3ccccc3n2)nc1 | 1.08
FC(F)(F)c1ccc(N(c2cccnc2)C2CCN(c3ccc(C(F)(F)F)cn3)CC2)cc1 | 1.56 (active)
CNC(=O)[C@@H]1Cc2c([nH]c3cc(Cl)ccc23)C2(CCN(CCc3ccccc3)CC2)N1 | 2.52 (active)
Cc1cc(NC(=O)c2ccc(Oc3ccc(Cl)cc3O)o2)no1 | 1.11
O=C1Nc2ccc(Br)cc2[C@]12NCCc1c2[nH]c2ccccc12 | 3.74 (active)
Cc1cc(C)cc(COc2ccc3c(C)c(CCC(=O)O)c(=O)oc3c2C)c1 | 2.64 (active)
Cc1[nH]c2ccccc2c1[C@@H](c1cccs1)N1CCN(C)CC1 | 1.44
COc1ccc(Nc2ccccc2NC(=O)c2ccc(O)nc2)cc1 | 1.03
FC(F)(F)c1cnc(Sc2nnc(-c3ccncc3)o2)c(Cl)c1 | 1.23
CC(=O)Oc1ccccc1C(=O)Nc1ncc([N+](=O)[O-])s1 | 1.05
COc1cc(CN2CCC3(C=Cc4ccccc43)CC2)cc2c1OCO2 | 2.43 (active)
CNCC[C@H](Oc1ccc(C(F)(F)F)cc1)c1ccccc1 | 1.41
Oc1c(I)cc(I)c2cccnc12 | 1.47
c1ccc(Oc2ccc(-c3cc(C4CCOCC4)[nH]n3)cc2)cc1 | 3.48 (active)
Cc1cc(Nc2ccc(C(F)(F)F)cc2)n2ccnc2n1 | 1.05
O=C(c1[nH]nc2c1CCCC2)N1CCN(Cc2ccc3c(c2)OCO3)CC1 | 1.03
COc1ccc(N(CCc2cccc(C)n2)C(C)=O)cc1 | 1.04
CCc1c(C)nc(-n2nc(C)cc2NC(=O)c2ccccc2SC)[nH]c1=O | 1.2
CC(C)(C)c1cc(C(=O)Nc2cccnc2)cc(C(=O)Nc2cccnc2)c1 | 1.39
CCOC(=O)c1c(NC(=O)c2c(F)c(F)c(F)c(F)c2F)sc(C(N)=O)c1C | 1.41

Structure (SMILES) | initial Tl+ fluorescence quench rate
COc1ccccc1OCCCCn1c(C2CC2)nc2ccccc21 | 1.18
Cc1cc(C)n2nc(C(=O)Nc3cc(C(F)(F)F)ccc3N3CCOCC3)nc2n1 | 1.17
O=C(NCc1cc(Cl)cc(Cl)c1)c1c(C(F)(F)F)nc2ccccn12 | 1.21
CC(C)NCC(=O)Nc1cccc(C(=O)Nc2cccc(C(F)(F)F)c2)c1 | 1.37
CS(=O)(=O)c1ccccc1C(=O)N(Cc1ccccc1)c1ccccc1 | 1.09
COC(=O)c1ccc(F)cc1NS(=O)(=O)c1cccc(-c2cnn(Cc3ccccc3)c2)c1 | 1.25
Nc1ncnc2c1ncn2[C@@H]1O[C@H](COS(=O)(=O)NC(=O)c2ccccc2O)[C@@H](O)[C@H]1O | 1.02
Cc1nnc(NCc2cccc(Cl)c2)c2ccccc12 | 1.05
COc1cc(-c2cc(-c3ccc(S(C)(=O)=O)cc3)cnc2N)ccc1O | 1.09
CC(=O)NC[C@H]1CN(c2ccc(-c3ccc(CNCc4cn[nH]n4)cc3)c(F)c2)C(=O)O1 | 1.37
COC(=O)Nc1nc2cc(C(=O)c3ccccc3)ccc2[nH]1 | 1.04
COc1cc(NC(=O)Cc2nn(C)c(=O)c3ccccc23)ccc1Cl | 1.11
COc1ccc(CN2CCOc3ccc([C@@](C)(O)CN(C)C)cc3C2)cc1C | 1.2
O=C(C1CCN(c2cc(-n3cccc3)ncn2)CC1)N1CCc2ccccc2C1 | 1.45
COc1cccn2c(C(=O)N3CCCCC3)c(C(F)(F)F)nc12 | 1.08
CC[C@H](CO)NCCN[C@H](CC)CO | 1.02
COc1ccc(Oc2ccc([C@@H](C)N(C)c3ncc4c(N)nc(N)nc4n3)cc2)cc1 | 3.36 (active)
CC(C)n1ncc2c(C(=O)NC[C@H](c3cccs3)N3CCOCC3)cc(-c3ccccc3)nc21 | 2.74 (active)
COc1ccc(C2=NCCN2)cc1-c1cn(-c2cccc(C3=NCCN3)c2)nn1 | 1.2
C[C@@]1(COc2ccc(N3CCC(Oc4ccc(OC(F)(F)F)cc4)CC3)cc2)Cn2cc([N+](=O)[O-])nc2O1 | 1.1
